CHRM1 antagonist = antagonists of human M1 muscarinic receptor. inhibition, % at 3 µM. AID 588852. CHO-K1 hM1, Fluo-8 calcium fluorescence, ACh EC80 antagonist. 360,000 compounds, 1.3% hits;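 active = percent inhibition above its own plate's cutoff, namely the mean of that plate's compound wells plus 3 SD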;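 also: peak over basal fluorescence ratio during 140 s after agonist addition; 0% = ACh EC80 plus DMSO and 100% = DMSO alone without agonist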
Target sequence (P11229 whole entry, looked up): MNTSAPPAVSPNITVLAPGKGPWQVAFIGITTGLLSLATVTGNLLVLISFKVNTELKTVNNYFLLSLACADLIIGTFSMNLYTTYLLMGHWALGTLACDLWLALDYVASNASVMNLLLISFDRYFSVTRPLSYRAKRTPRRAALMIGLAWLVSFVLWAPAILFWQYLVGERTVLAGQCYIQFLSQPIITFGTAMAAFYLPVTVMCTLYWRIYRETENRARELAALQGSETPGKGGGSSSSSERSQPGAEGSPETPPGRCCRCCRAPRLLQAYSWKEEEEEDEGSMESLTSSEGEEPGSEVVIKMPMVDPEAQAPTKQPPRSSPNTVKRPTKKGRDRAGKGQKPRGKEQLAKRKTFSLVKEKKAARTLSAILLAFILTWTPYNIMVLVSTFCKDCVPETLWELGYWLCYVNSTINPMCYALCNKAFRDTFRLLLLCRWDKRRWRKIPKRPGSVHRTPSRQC
M1 PAM parental = nonselective activator or artifact in parental CHO-K1 calcium assay; activation, % at 3 µM; 360,000 compounds, 0.02% hits; ATP EC20, Fluo-8 calcium fluorescence; 0% at ATP EC20, 100% at ATP max;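 active = activation above the run cutoff, the mean activation of all test compounds plus 3 SD, cut at about 40% in these data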;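 also: peak over basal fluorescence ratio in a 140 s read after ATP addition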
M1 PAM = human CHRM1 positive allosteric modulation. activation, % at 3 µM. 360,000 compounds, 0.088% hits. AID 588819. CHO-K1 hM1, Fluo-8 calcium fluorescence, ACh EC20; 0% = ACh EC20, 100% = maximal ACh. P11229; in the data active = activation above about 19%, passing the limit was not always enough
M1 ag parental = counter-screen for M1 agonists: effect in parental CHO-K1 cells; Fluo-8 calcium fluorescence; scaled to maximal ATP response, vehicle zero; activation, % at 3 µM; 360,000 compounds, 0.48% hits; in the data active = activation above about 15%;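 also: untransfected CHO-K1 host cells lacking M1 receptor as counterscreen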
M1 ag = activates human CHRM1 receptor. P11229. CHO-K1 hM1, Fluo-8 calcium fluorescence, agonist mode; 0% DMSO, 100% acetylcholine EC100. activation, % at 3 µM. 360,000 compounds, 0.33% hits;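 active = activation above the run's mean compound activation plus 3 SD, cut at about 16% in these data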;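 also: peak over basal fluorescence ratio within a 140 s kinetic read after compound addition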
CHO-K1 Ca antag = M1 antagonist counterscreen hit in parental CHO-K1 cells; ATP-induced calcium, Fluo-8 fluorescence; inhibition, % at 3 µM; 360,000 compounds, 0.6% hits;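 active = inhibition above a per-plate cutoff, the plate's mean sample inhibition plus 3 SD, cut at about 24% in these data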;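 also: 0% = DMSO plus EC80 ATP and 100% = DMSO alone without ATP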
* marks the source's active call; other numbers are inactive results. Compounds with a hit are over-represented: about 2.4% of the library has one in this group of screens.

SMILES	CHRM1 antagonist	M1 PAM parental	M1 PAM	M1 ag parental	M1 ag	CHO-K1 Ca antag
CCOC(=O)c1ccc(Oc2nc(NC)nc(SC)n2)cc1	-16	11	15	0	1	-13
CC1(C)Cc2c(sc3ncn(N)c(=N)c23)CO1	-16	-4	9	-1	0	27*
C1CC(=NN=C2CCSCC2)CCS1	-11	24	8	0	-1	-13
Fc1cc(Cl)ccc1Nc1nc(NCc2ccccc2)nc2ccsc12	-1	14	-4	1	-2	-8
CC(=O)c1cccc(S(=O)(=O)Nc2cc(C(F)(F)F)ccc2N2CCOCC2)c1	-2	-21	9	0	3	-1
CCOc1nc(Nc2ccc(Cl)cc2)nc(OCC)n1	-1	4	-2	0	-9	-11
O=[N+]([O-])c1cccc(S(=O)(=O)/N=C(/Nc2ccccc2)c2ccccc2)c1	-17	20	3	1	-3	-23
Cc1cc(C)cc(N(CCC#N)C(=O)CSc2ncnc3sccc23)c1	4	-7	6	1	0	4
Cc1c(C(=O)O)sc(S(=O)(=O)N2CCN(C(=O)CCc3ccccc3)CC2)c1C(=O)O	2	-6	3	0	0	3
OC(COCc1ccco1)CN1CCN(C(c2ccccc2)c2ccccc2)CC1 (stereo not drawn)	67*	10	-21	0	-5	-9
O=C(CCNS(=O)(=O)c1ccccc1C(F)(F)F)NCCCc1ccccc1	7	-14	1	0	-4	-4
Cc1ccc(NC(=O)CSC2=NN3CCCC(=O)N=C3S2)cc1Cl	7	12	-7	16*	-3	2
OC(COC(c1ccccc1)c1ccccc1)CN1CCN(c2ccccn2)CC1 (stereo not drawn)	42*	15	-26	5	-8	-1
CC(=O)NCCn1c(C)cc2ccccc21	-14	16	6	0	-1	-2
COc1cccc(N/C=C/C(=O)c2ccc(OC)c(OC)c2)c1	-10	12	0	1	-3	-2
O=[N+]([O-])c1ccc(NC2CCN(Cc3ccccc3)CC2)c([N+](=O)[O-])c1	10	15	-31	2	-13	-10
COc1ccccc1NC(=O)COC(=O)C1CCCC1	1	-2	8	-1	-1	12
Cc1ccc(C(OCC(O)CNCc2ccc(F)cc2)c2ccccc2)cc1 (stereo not drawn)	8	12	3	17*	7	36*
C[C@H](CO)N1C[C@H](C)[C@@H](CN(C)Cc2ccc(C(=O)O)cc2)Oc2ccc(NS(=O)(=O)c3cn(C)cn3)cc2C1=O	-25	6	16	0	-1	-9
Cc1cc(O)c(C(=O)/C=C/c2ccccc2Br)c(=O)o1	-5	8	8	18*	0	6
CCCN1CCN(CCCNC(=O)c2ccc3c(c2)NC(=O)c2ccccc2S3)CC1	42*	6	-20	0	-5	-6
O=S(=O)(c1ccc(Cl)cc1)N1CCNCC1	7	19	-1	0	-3	-1
Cc1nnc(SCC(=O)N(CC(C)C)c2c(N)n(Cc3ccccc3)c(=O)[nH]c2=O)n1N	-18	8	12	1	0	2
COc1ccc(C(=O)O)cc1S(=O)(=O)Nc1ccc(N2CCCCC2)cc1	-10	27	9	3	-1	-15
CN1CCN(CCC(=O)N2c3ccccc3Sc3ccc(Cl)cc32)CC1	57*	-5	-27	0	-7	6
SMILES	CHRM1 antagonist	M1 PAM parental	M1 PAM	M1 ag parental	M1 ag	CHO-K1 Ca antag
Cc1nn(CC(=O)OCC(=O)c2ccc(OC(F)F)cc2)c(C)c1[N+](=O)[O-]	-17	5	13	0	-5	-19
COc1ccccc1CCN1CCCC(CN(C)C(=O)c2ccco2)C1 (stereo not drawn)	34	13	-18	0	-6	-13
OC(CCN1CCCCC1)(c1ccccc1)c1ccccc1	99*	-6	-27	0	-7	0
CC(C)(C)c1ccc(/C=N/OCC(=O)NCc2ccccc2)cc1	-10	21	15	1	18*	-13
CCCCCCCCCn1c2c(c(=N)c3c1CCC3)CCCC2	49*	-2	-25	12	-1	38*
CCOc1cc(/C=C2/SC(=O)N(CC(=O)N3CCc4ccccc4C3)C2=O)ccc1OCC(=O)O	-13	8	19*	-1	2	2
Cc1ccccc1OCCn1cc(C(=O)C(=O)N2CCOCC2)c2ccccc21	13	13	-5	23*	-5	-9
COc1ccc(NC(=S)NCCSc2ccc(Cl)cc2)c(OC)c1	-20	-2	14	0	6	24*
COc1ccc(OC)c(NC(=O)Nc2ccc(Cl)cc2)c1	5	-12	-3	1	-4	8
CCn1c(C)nc2cc(C(=O)OC(C(F)(F)C(F)F)C(F)(F)C(F)F)ccc21	29*	-11	-12	14	1	45*
Cc1cc(C)cc(-n2cc(C(=O)O)c(=O)cc2C)c1	7	-1	-2	5	-4	5
O=C(NCc1ccccc1Cl)c1ccc2nc([C@@H]3O[C@H](CO)[C@H](O)[C@H](O)[C@H]3O)[nH]c2c1	-13	9	5	0	-1	-13
CC(=O)c1ccc(NS(=O)(=O)c2ccc(C(C)(C)C)cc2)cc1	9	3	-5	7	-3	-5
COc1cccc(CNc2cnc3ccccc3c2)c1O	8	4	-9	16*	4	7
COc1ccccc1C(CNC(=O)c1cccc(S(=O)(=O)Nc2ccc(C)cc2)c1)N(C)C (stereo not drawn)	99*	-4	-24	1	-5	-8
Cc1noc(C)c1S(=O)(=O)N1CCN(c2ccc(Cl)cc2)CC1	-5	13	1	1	-4	-12
COc1ccc2nc3c(cc2c1)c(NC(=O)C1CCCO1)nn3CC(C)C (stereo not drawn)	-2	-7	-5	1	-2	26*
COc1cccc(-c2ccc(NC(=O)C3CCCN(CCCn4nc(C)cc4C)C3)cc2)c1 (stereo not drawn)	49*	8	-24	5	-2	-3

Bioassay records from PubChem.
